# Measured values: PubChem BioAssay (Tox21)
# Inconclusive results are not listed. A call without a number means that no potency is given here. Unmarked numbers belong to inactive results. The source made the active and inactive calls. The call rests on the fitted dose curve; in most records, active means well fitted inhibition curve with a large enough effect in the signal ratio in the repeat runs, with a control signal flat; inconclusive means weak or mixed curves, or effect the other way; inactive means flat fitted curve, though single readings scatter; the % refers to the signal ratio.
# Target: D(2) dopamine receptor (Homo sapiens) (UniProt P14416)
# Sequence (P14416 whole entry, looked up): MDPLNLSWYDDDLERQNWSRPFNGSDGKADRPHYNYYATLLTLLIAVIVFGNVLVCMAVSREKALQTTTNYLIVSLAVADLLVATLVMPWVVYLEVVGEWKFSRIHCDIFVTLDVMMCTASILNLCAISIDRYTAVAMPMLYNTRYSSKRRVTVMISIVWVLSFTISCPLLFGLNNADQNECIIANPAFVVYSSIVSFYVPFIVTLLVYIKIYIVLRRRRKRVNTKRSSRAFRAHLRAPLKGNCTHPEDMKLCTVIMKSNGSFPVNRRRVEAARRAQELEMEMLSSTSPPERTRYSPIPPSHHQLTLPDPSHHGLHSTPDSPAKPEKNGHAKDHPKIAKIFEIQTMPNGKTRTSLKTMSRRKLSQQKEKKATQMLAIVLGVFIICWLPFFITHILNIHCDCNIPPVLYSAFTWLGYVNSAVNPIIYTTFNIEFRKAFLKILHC
# Assay: Dopamine D2 receptor (DRD2) small molecule antagonists, cell-based qHTS assay (AID 1963595)
# Conditions: HEK293-DRD2 cAMP HTRF antagonist mode; series mostly up to 92.4 µM
# Excerpt: National Center for Advancing Translational Sciences [NCATS]
# Division of Preclinical Innovation [DPI]
# U.S. Environmental Protection Agency [EPA]
# National Institutes of Environmental Health Sciences [NIEHS]
# National Toxicology Program [NTP]
# U.S. Food and Drug Administration [FDA]
# DRD2 is the D2 subtype of the dopamine receptor, which is coupled to Gi subtype of G protein-coupled receptor. This G protein-coupled receptor inhibits adenylyl cyclase activity. The DRD2-HEK293 cell line stably expressing D2 dopamine receptor can be used for screening agonists and antagonists of interactions between D2 and its ligands. The Hek293-DRD2 cAMP assay is based on HTRF technology. It measures changes of cAMP accumulation in response to Gi coupled GPCR activation or inhibition.
# Tox21 Assay Protocol Summary:
# DRD2-Hek293 cells were dispensed at 600 cells/3uL/well in 1536-well white plates using a Multidrop Dispenser. After the assay plates were incubated at a 37 C/5% CO2 incubator for 24 h, 1 uL of Ro20-1724 at final concentration of 0.1 mM was transferred to the assay plate by a Flying Reagent Dispenser. Following Ro20-1724 addition, 23 nL of compound dissolved in DMSO, positive controls or DMSO only was added to the assay plates via Wako pintool station. The assay plates were incubated at room temperature for 10 min. Next, 1 uL of mixture of NKH477 (final concentration at 200 nM) and quinpirole (final concentration at 12 nM) was added into the plates. After the assay plates were incubated at room temperature for an additional 30 min, 2.5 ul/well of cAMP-d2 and 2.5 ul/well of anti-cAMP-cryptate were added respectively into the assay plates using a Flying Reagent Dispenser. The plates were incubated at room temperature for 1 h. The fluorescence intensity in the plates was measured at 340 nm excitation and 665 & 620 nm emission by an Envision plate reader.
SMILES,Potency,"activity change, negative = inhibition"
OCCN1C[C@H](O)[C@@H](O)[C@H](O)[C@H]1CO,inactive,
ClC(Cl)(Br)Br,inactive,
c1ccc(C[P+](c2ccccc2)(c2ccccc2)c2ccccc2)cc1,inactive,
COc1ccc(-c2cc(C(F)F)nn2-c2ccc(S(N)(=O)=O)cc2)cc1F,inactive,
O=C(O)c1cc(C(=O)O)c(C(=O)O)cc1C(=O)O,inactive,
S=C(SSSSSSC(=S)N1CCCCC1)N1CCCCC1,,1.15% [at 18.9 µM]
O=c1cc(-c2ccccc2)oc2ccc3ccccc3c12,inactive,
O=C(NCC1CN(c2ccc(N3CCOCC3=O)cc2)C(=O)O1)c1ccc(Cl)s1 (stereo not given),inactive,
OCCC(F)(F)C(F)(F)C(F)(F)C(F)(F)C(F)(F)C(F)(F)C(F)(F)C(F)(F)F,inactive,
O=C(c1ccco1)N1CCNCC1,inactive,
CC(C(=O)O)c1ccc(CC2CCCC2=O)cc1 (stereo not given),inactive,
COC(=O)c1ccccc1Cl,inactive,
CN(C)CCc1c[nH]c2ccc(C[C@H]3COC(=O)N3)cc12,inactive,
CCCCC/C=C/CC(=O)OC,inactive,
CC(N)C12CC3CC(CC(C3)C1)C2 (stereo not given),inactive,
CC(C)(O)C(=O)c1ccccc1,inactive,
CCn1cc(C(=O)O)c(=O)c2cc(F)c(N3CCN(C)CC3)cc21,,4.28% [at 18.9 µM]
O=C(OCC1(COC(=O)c2cccnc2)CCCC(COC(=O)c2cccnc2)(COC(=O)c2cccnc2)C1O)c1cccnc1,inactive,
COC(=O)CCCC(=O)O,inactive,
CCCCC(CC)COC(=O)COc1ccc(Cl)cc1C (stereo not given),inactive,

SMILES,Potency,"activity change, negative = inhibition"
CC(O)CN(CCCN(C)C)CCCN(C)C (stereo not given),inactive,
CCCCCCCCCCCCCCC1CO1 (stereo not given),inactive,
N=C(N)c1ccc(OCCCOc2ccc(C(=N)N)cc2)cc1,inactive,
CC(C)(C(=O)c1cccnc1)c1cccnc1,inactive,
CC1(C)S[C@@H]2[C@H](NC(=O)C(c3ccccc3)S(=O)(=O)O)C(=O)N2[C@H]1C(=O)O (stereo not given in full),inactive,
O=C(O)CCC(=O)c1ccc(-c2ccccc2)cc1,inactive,
Cc1ncc(CO)c(C=O)c1O,inactive,
CCOC(=O)CS,inactive,
CCc1nccnc1CC,,-10.9% [at 18.9 µM]
COC(=O)N/N=C/c1c[n+]([O-])c2ccccc2[n+]1[O-],inactive,
C[C@@H](CN1CC(=O)NC(=O)C1)N1CC(=O)NC(=O)C1,inactive,
Cc1cc(=O)oc2cc(O[C@@H]3SC[C@@H](O)[C@H](O)[C@H]3O)ccc12,inactive,
CCC(CC)C(=O)O,inactive,
COCC(=O)Nc1c(I)c(C(=O)NCC(O)CO)c(I)c(C(=O)N(C)CC(O)CO)c1I (stereo not given),inactive,
CCCCCCCCCCCc1ccccc1,inactive,
CC(=O)Oc1cc(C(C)C)c(OCCN(C)C)cc1C,inactive,
CCOC(=O)/C=C/C(=O)OCC,inactive,
CN1CC(=O)NC1=N,inactive,
CCO[Si](CC)(OCC)OCC,inactive,
CCCCNS(=O)(=O)c1ccc(C)cc1,inactive,
